Assay outcomes (PubChem)
An excerpt weighted towards active compounds, which were near 1.2% of everything screened.
SRC1 inh – inhibitors of human steroid receptor coactivator 1 (SRC1). 360,000 compounds, 0.12% hits. inhibition, % at 3.6 µM. HEK293 GAL4-SRC1 luciferase reporter, luminescence. Q15788;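 active = inhibition above the campaign mean plus 3 SD, with each screening campaign given its own cutoff, cut at about 60% in these data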;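 note: 0% = DMSO treated cells and 100% = gossypol at 36 µM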
NR5A2 inv ag – inverse agonists of human LRH-1 (NR5A2). AID 602396. 360,000 compounds, 0.13% hits. inhibition, % at 3.6 µM. HEK293T StAR-luciferase reporter, LRH-1 transfected, 24 h. O00482;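 active = inhibition above the mean inhibition of all tested compounds plus 3 SD, cut at about 73% in these data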;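 note: 0% = DMSO wells and 100% = reporter-only cells lacking LRH-1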
EBV LMP1 NFkB – inhibitors of Epstein-Barr LMP1-induced NF-kappaB reporter; inhibition, % at 12.5 µM; LMP1-induced NF-kappaB luciferase reporter cells, luminescence; 350,000 compounds, 0.69% hits; in the data active = inhibition above about 41%;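 note: 0% = neutral control wells and 100% = reference inhibitor control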
NCOA2 inhibitor – inhibits human steroid receptor coactivator 2; HEK293 GAL4-SRC2 luciferase reporter, luminescence; inhibition, % at 9 µM; 370,000 compounds, 0.17% hits; AID 651957;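 active = inhibition above the mean inhibition of all tested compounds plus 3 SD, set per campaign, cut at about 52% in these data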;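 note: 0% = DMSO treated cells and 100% = cells given Gossypol at 36 µM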
SRC3 inh – inhibitors of human steroid receptor coactivator 3 (SRC3); Q9Y6Q9; 360,000 compounds, 0.17% hits; AID 588352; inhibition, % at 3.6 µM; HEK293 GAL4-SRC3 luciferase reporter, luminescence;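 active = inhibition above a per-campaign cutoff, the mean of all compounds plus 3 SD, cut at about 60% in these data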;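 note: 0% = DMSO-treated cells and 100% = gossypol-treated cells at 36 µM; higher means less SRC3-driven luciferase light from the GAL4 reporter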
Shn3 inh set2 – inhibitors of Schnurri-3 3'UTR reporter in osteoblasts; inhibition, % at 12.5 µM; Clone20 osteoblast Shn3 3'UTR firefly luciferase, 24 h; 360,000 compounds, 0.52% hits;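 active = mean inhibition of at least 75% with every replicate also reaching 75%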;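 note: 0% = median of neutral control wells and 100% = pilot-screen positive control compound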
* hit, by the source's call.

For O=C(N/N=C(\c1ccccc1)c1ccccn1)c1ccccc1Cl the results were SRC1 inh 33.4, NR5A2 inv ag 34.5, EBV LMP1 NFkB 23.8, NCOA2 inhibitor -0.1, SRC3 inh 37.9 and Shn3 inh set2 95.4*.
`N#CCC[C@@H]1CC[C@]2(CCCN(S(=O)(=O)c3ccccc3)C2)O1` gave NCOA2 inhibitor 9.9.
For CC1(C)CC(=O)C2=C(C1)OC1=C(C(=O)CC(C)(C)C1)C2c1ccc(O)c([N+](=O)[O-])c1 the results were SRC1 inh 1.1, NR5A2 inv ag -10.2, EBV LMP1 NFkB 3.7, NCOA2 inhibitor 15.2, SRC3 inh -3.0 and Shn3 inh set2 3.7.
For CCN=C1S/C(=C\c2cc(OCC)c(O)cc2Br)C(=O)N1CC the results were SRC1 inh 1.7, NR5A2 inv ag 10.4, EBV LMP1 NFkB 53.6*, NCOA2 inhibitor -3.0, SRC3 inh 3.1 and Shn3 inh set2 12.6.
`CCOC(=O)C1(CCOc2ccccc2)CCN(Cc2ccc(OC)c(O)c2)CC1` gave SRC1 inh -15.6, NR5A2 inv ag 10.0, EBV LMP1 NFkB 8.1, NCOA2 inhibitor -11.9, SRC3 inh 4.3 and Shn3 inh set2 19.3.
For O=C(NN=C(c1ccccc1)c1ccccn1)c1ccccc1 the results were SRC1 inh 40.5, NR5A2 inv ag 15.5, EBV LMP1 NFkB 6.7, NCOA2 inhibitor 31.7, SRC3 inh 45.3 and Shn3 inh set2 83.9*.
Cc1cc(N/N=C/c2ccc(F)cc2)nc(-n2nc(C)cc2C)n1 was read as SRC1 inh -27.1, NR5A2 inv ag 13.0, NCOA2 inhibitor 15.5, SRC3 inh 14.8 and Shn3 inh set2 16.6.
`CC1=[N+](C)c2c(ccc3cccnc23)C1(C)C` gave SRC1 inh 18.4, NR5A2 inv ag 59.4, EBV LMP1 NFkB 19.7, NCOA2 inhibitor 14.4, SRC3 inh 33.9 and Shn3 inh set2 92.6*.
For CC(=O)N1CCC(C(=O)N2c3ccccc3N=C(c3ccc4c(c3)OCO4)C2C(=O)Nc2c(C)cccc2C)CC1 (stereo unspecified) the results were NR5A2 inv ag -4.7 and NCOA2 inhibitor -48.7.
Screening CN(Cc1ccc(F)cc1)C(=O)CN1C(=O)C2(OCCCO2)c2ccccc21 returned NCOA2 inhibitor -0.7.
For COC[C@H]1CCCN1c1cccc2c1S(=O)(=O)N(C1CC1)CC[C@@H](C)O2 the results were NCOA2 inhibitor -29.6.
CC(=O)Nc1ccc(C(/C=C/c2ccccc2)Cc2ccccc2)cc1 (stereo unspecified) was read as NCOA2 inhibitor 16.1.
O=C(CSCC(=O)Nc1nc(-c2ccc3c(c2)OCO3)cs1)Nc1nccs1 was read as SRC1 inh -22.1, NR5A2 inv ag -28.8, EBV LMP1 NFkB 85.3*, NCOA2 inhibitor -16.2, SRC3 inh -34.0 and Shn3 inh set2 11.0.
`Cc1ccc(-c2csc(N/N=C/c3ccco3)n2)cc1` gave SRC1 inh -49.6, NR5A2 inv ag -71.7, EBV LMP1 NFkB -51.8, NCOA2 inhibitor -35.0, SRC3 inh -57.9 and Shn3 inh set2 -56.3.
CC(=O)Nc1cccc(-c2csc(N)n2)c1 was read as SRC1 inh -21.8, NR5A2 inv ag -5.3, EBV LMP1 NFkB 4.1, NCOA2 inhibitor -5.7, SRC3 inh 6.4 and Shn3 inh set2 -18.9.
CC(=O)OCC1OC(n2ccc3ccccc32)C(OC(C)=O)C(OC(C)=O)C1OC(C)=O (stereo unspecified) was read as SRC1 inh 13.5, NR5A2 inv ag -3.1, EBV LMP1 NFkB -0.8, NCOA2 inhibitor 13.0, SRC3 inh 5.4 and Shn3 inh set2 11.9.
For CCN1C=CC(=C2C(=O)c3ccccc3C2=O)C=C1 the results were SRC1 inh 20.1, NR5A2 inv ag -0.1, EBV LMP1 NFkB 90.2*, NCOA2 inhibitor 65.3*, SRC3 inh 29.5 and Shn3 inh set2 inconclusive.
CCNC(=O)N(C)[C@H]1C[C@H]2c3[nH]c4cccc(-c5ccc6c(c5)OCO6)c4c3CCN2C[C@H]1[C@H](C)O was read as NCOA2 inhibitor 0.4.
CC(C)C[C@H](NC(=O)c1cccs1)C(=O)N1CCC[C@H]1C(=O)NCc1ccccc1 was read as NCOA2 inhibitor 18.0.
Cc1ccc2[nH]c3c(N4CCN(Cc5ccccc5)CC4)ncnc3c2c1 was read as SRC1 inh -55.6, NR5A2 inv ag -1.9, EBV LMP1 NFkB 57.8*, NCOA2 inhibitor 18.6, SRC3 inh 7.3 and Shn3 inh set2 90.2*.
